From PubChem BioAssay AID743269 (The Scripps Research Institute Molecular Screening Center, 2014) come the findings set out here.

In all, about 370,000 compounds went through this assay and about 2,400 (0.65%) were called active. Shown is part of a subset that was picked to be rich in actives. Values without a mark were called inactive.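 Rule for the calls: active = inhibition above the screen-wide mean plus 3 SD (cut at about 13% in these data); inactive = the rest.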

The test concerns HIV-1 integrase (with human LEDGF/p75). The experiment in a line: blockers of LEDGF/p75-dependent integrase strand transfer – biochemical, TR-FRET, high throughput, primary screen (AID 743269).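 Note: signal is the Cy5 over europium emission ratio at 671 and 618 nm; 0% = plate median of compound wells.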 Particulars: TR-FRET IN-LEDGF/p75 DNA integration, Eu/Cy5; at 3.7 µM; stronger effect = higher value.
For `COc1ccc2c(C)cc(SCC(=O)NCC3CCCO3)nc2c1` (stereo not drawn), the inhibition is 5.4%.

On to `COc1cccc(NC(=O)COC(=O)/C=C/c2ccco2)c1`, for which the inhibition was 20.4% (active).

`Cc1ccc(OCc2nnc(SC/C=C/c3ccccc3)n2Cc2ccco2)cc1`: the inhibition is 1.59%.

For `CCOc1ccc(NC(=S)NC(=O)/C=C/c2ccc(OC)cc2)c([N+](=O)[O-])c1`, the inhibition is 5.44%.

With `O=C(CSc1nnc2c(n1)[nH]c1ccccc12)NC1CCCCC1`, the inhibition is 4.55%.

Consider `O=S1(=O)c2ccc(Br)cc2OC[C@H](Cc2ccccc2)N1Cc1cn(Cc2ccccc2)nn1`, for which the inhibition is -5.3%.

As to `O=C(OC1CC2CC1[C@H]1CCCCN1C2=O)N1CCOCC1` (stereo partly drawn), the inhibition was -2.09%.

As to `CC(=O)c1cc(-c2ccc3ccccc3c2)c(=O)n2c1CCC2`, the inhibition is 0.07%.

`O=C(Nc1ccccc1)N1CCN(Cc2nc3ccccc3c(=O)[nH]2)CC1`: the inhibition is -2.46%.

Take `CC(O)c1nc2ccccc2n1Cc1ccc([N+](=O)[O-])cc1` (stereo not drawn): the inhibition is 0.5%.

For the compound `CCC(c1ccc(NC(=O)OC(C)(C)C)cc1)c1cc(OC)cc(OC)c1` (stereo not drawn), the inhibition was -0.14%.

Turning to `COc1ccc(CN2C/C(=C/c3ccccc3)N3C(=O)C[C@@H](c4ccccc4)N=C23)c(OC)c1`, the inhibition is -1.46%.

`COC(=O)C1CN(CC(C)C)CCS(=O)(=O)N1Cc1ccc(F)cc1` (stereo not drawn): the inhibition was -4.4%.

In the case of `O=C(O)c1ccc(NN=CC2=C(N3CCOCC3)/C(=C/c3ccccc3)CC2)cc1`, the inhibition was 27.7% (active).

Regarding `Cc1ccc(S(=O)(=O)N(C)C)cc1NC(=O)COC(=O)C1COc2ccccc2O1` (stereo not drawn), the inhibition is 1.74%.

Regarding `CC(C)(C)c1ccc(CSc2nnc(-c3cccs3)o2)cc1`, the inhibition was -0.85%.

Turning to `NC1=NN(c2cccc(C(=O)O)c2)C(=O)C1`, the inhibition was 13.8% (active).

Consider `CCCC[C@H](C(=O)N(CC)c1ccccc1)[C@@H](O)c1ccc2ccccc2c1`, for which the inhibition is -3.33%.

Regarding `O=C(Nc1nc(-c2ccco2)c(-c2ccco2)s1)c1ccco1`, the inhibition is 68.8% (active).

Consider `CCCCOCCCNC(=O)C[C@H]1C[C@@]2(C(=O)OC)C(=C[C@H](COCc3ccccc3)O[C@@H]2C)N(Cc2cccc3ccccc23)C1=O`, for which the inhibition was -2.14%.

With `C=C1c2c(Cl)ccc(O)c2C(O)=C2C(=O)[C@]3(O)C(O)=C(C(N)=O)C(=O)[C@@H](N(C)C)[C@@H]3[C@@H](O)C12` (stereo partly drawn), the inhibition was 68% (active).

Regarding `C=CC1=C(C(=O)O)N2C(=O)[C@@H](NC(=O)/C(=N/OCC(=O)O)c3csc(N)n3)[C@H]2SC1`, the inhibition was 63.4% (active).

Take `O=C(NCCCn1ccnc1)c1cc(-c2ccccc2)on1`: the inhibition is 1.32%.

Consider `COc1ccc(S(=O)(=O)N2CCOCC2)cc1C(=O)NC1CCCCC1`, for which the inhibition was 1.4%.

Consider `COCCn1nnnc1C(c1ccccc1Cl)N1CCN(c2ccccc2OC)CC1` (stereo not drawn), for which the inhibition was -2.12%.

On to `O=C(NCc1ccc(Cl)cc1)C1CCCN(c2nc3ccccc3o2)C1` (stereo not drawn), for which the inhibition is -2.98%.

Turning to `O=C(c1cccc(N2CCCC2=O)c1)N1CCOCC1`, the inhibition is -4.51%.

With `FC(F)(F)c1cccc(Cn2ccc3ccc(-c4ccc5ccn(Cc6ccccc6)c5c4)cc32)c1`, the inhibition is 3.37%.

In the case of `COc1ccccc1C1C(C#N)=C(N)Oc2c1c(-c1ccccc1)nn2-c1ccccc1` (stereo not drawn), the inhibition was 43.4% (active).

As to `Cc1ccsc1/C=N/NC(=O)Cc1cc(=O)[nH][nH]1`, the inhibition was -1.18%.

As to `COC(=O)[C@]12C[C@H](CC(=O)NCc3ccccc3)C(=O)N(CCc3ccc(OC)c(OC)c3)C1=C[C@H](C(C)(C)C)O[C@@H]2C`, the inhibition is -2.49%.

As for `COc1ccc(CSc2nnc(SCC(=O)Nc3ccccc3C(F)(F)F)s2)cc1`, the inhibition was -4.35%.

For the compound `Cc1nc2c(C(=O)NCc3cccs3)cnn2c(C)c1Cc1ccc(F)cc1`, the inhibition is -1.76%.

For `C=CCn1c(SCC(=O)CC(=O)OCC)nc2cc(C(=O)N3CCC(C(N)=O)CC3)ccc2c1=O`, the inhibition was -1.71%.

As to `CCOC(=O)/C(C#N)=C\c1c(C)cc(C)c(COC(C)=O)c1C`, the inhibition is 15.8% (active).

In the case of `COc1ccc2c(c1)CN1CN(CCc3ccccc3)S(=O)(=O)CC21` (stereo not drawn), the inhibition was 3.16%.

With `O=C(c1c[nH]c2ccccc12)N1CCC(Oc2cccnc2)CC1`, the inhibition was 8.82%.

For the compound `O=C(CNC(=O)c1ccccc1)OC(C(=O)Nc1cc([N+](=O)[O-])ccc1F)c1ccccc1` (stereo not drawn), the inhibition was -3.25%.

Consider `Cc1ccc(Cc2cnc(N)s2)o1`, for which the inhibition is 31.2% (active).

Take `Cc1ccc(N=C2NC(=O)/C(=C/C=C/c3ccco3)S2)cc1C`: the inhibition was 16.8% (active).

Take `COc1ccccc1CCNC(=O)C1CCN(c2nc(C)cc(C)n2)CC1`: the inhibition is -0.51%.

Regarding `CCOC(=O)[C@]12CCCCC/C=C\1N(Cc1ccc(OC)cc1)C(=O)[C@H]2CC(=O)N1CCOCC1`, the inhibition was -1.27%.

Take `CN(C)[C@@H]1C(=O)C(C(N)=O)=C(O)[C@@]2(O)C(=O)C3=C(O)c4c(O)ccc(Cl)c4[C@@H](O)[C@H]3C[C@@H]12`: the inhibition is 38.5% (active).

`Cc1c(Cl)cnc(NC(=O)COC(=O)C2CCCC2)c1Cl`: the inhibition was 3.73%.

Turning to `CCOC(=O)C1CCN(C(=O)C(C)(C)NC(=O)Nc2ccc(F)c(F)c2)CC1`, the inhibition was 3.2%.

As for `CCOC(=O)[C@]12CCCC3=C1N(CCC3)C(=O)[C@@H](CC(=O)N1CCSCC1)C2`, the inhibition was 4.16%.

Consider `CCOCCOC(=O)C1=C(C)N(C)C(=O)NC1c1ccccc1F` (stereo not drawn), for which the inhibition was -1.24%.

Turning to `CCc1cc2c(SCC(=O)Nc3ncc(Cl)c(C)c3Cl)ncnc2s1`, the inhibition is 44.2% (active).

Take `N#CCC[C@H]1CC[C@]2(CCCN(Cc3ccc(Cl)cc3)C2)O1`: the inhibition is 0.5%.

For the compound `Cc1ccc(S(=O)(=O)/N=C(/Nc2ccc3[nH]c(=O)[nH]c3c2)c2ccccc2)cc1`, the inhibition was -0.12%.

On to `Cc1cc2c(c(=O)n1C)C(C(C)C)C(C#N)=C(N)O2` (stereo not drawn), for which the inhibition is 0.88%.

In the case of `Cc1ccc(-c2nn(-c3ccccc3)cc2/C=C2\SC(=S)N(CCCCCC(=O)O)C2=O)o1`, the inhibition was 13.6% (active).

Turning to `C/C(=N\Nc1ccc(Cl)nn1)c1ccccc1O`, the inhibition was -4.19%.

On to `COc1ccc(S[C@]2(C(=O)N(C)C)CC(=O)N(c3ccc(OC)cc3)[C@@H]2c2ccc(OC)cc2)cc1`, for which the inhibition was 2.73%.

On to `O=S1(=O)c2c(cccc2N2CCSCC2)Oc2ccccc2CN1Cc1cn(Cc2ccc(F)cc2)nn1`, for which the inhibition was -4.35%.

Take `Cc1ccc(Cn2cc(CN3[C@@H](CC(C)C)COc4ccc(Cl)cc4S3(=O)=O)nn2)cc1`: the inhibition is 1.01%.

Regarding `CCOC(=O)C1(Cc2ccccc2)CCN(Cc2cn(C(C)=O)c3ccccc23)CC1`, the inhibition is -1.3%.

As to `CC(C)N1CCCCC(NC(=O)c2ccc3ccccc3c2)C1=O` (stereo not drawn), the inhibition was 0.96%.

Broadly, the inhibition is the change of the read-out against control, counted positive when it falls.
